IDE exosite FP: exo-site inhibitors of human insulin-degrading enzyme; P14735; purified IDE, FL-6b probe fluorescence polarization; stronger effect = lower value; z-score at 20 µM; 17,000 compounds, 6.3% hits; AID 1259349;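 active means z-score of -3 or lower, meaning strong loss of probe binding signal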;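 further: His-tagged human IDE residues 42-1019 made in E. coli with 30 nM FL-6b probe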
Target sequence (P14735 42-1019 limits assumed): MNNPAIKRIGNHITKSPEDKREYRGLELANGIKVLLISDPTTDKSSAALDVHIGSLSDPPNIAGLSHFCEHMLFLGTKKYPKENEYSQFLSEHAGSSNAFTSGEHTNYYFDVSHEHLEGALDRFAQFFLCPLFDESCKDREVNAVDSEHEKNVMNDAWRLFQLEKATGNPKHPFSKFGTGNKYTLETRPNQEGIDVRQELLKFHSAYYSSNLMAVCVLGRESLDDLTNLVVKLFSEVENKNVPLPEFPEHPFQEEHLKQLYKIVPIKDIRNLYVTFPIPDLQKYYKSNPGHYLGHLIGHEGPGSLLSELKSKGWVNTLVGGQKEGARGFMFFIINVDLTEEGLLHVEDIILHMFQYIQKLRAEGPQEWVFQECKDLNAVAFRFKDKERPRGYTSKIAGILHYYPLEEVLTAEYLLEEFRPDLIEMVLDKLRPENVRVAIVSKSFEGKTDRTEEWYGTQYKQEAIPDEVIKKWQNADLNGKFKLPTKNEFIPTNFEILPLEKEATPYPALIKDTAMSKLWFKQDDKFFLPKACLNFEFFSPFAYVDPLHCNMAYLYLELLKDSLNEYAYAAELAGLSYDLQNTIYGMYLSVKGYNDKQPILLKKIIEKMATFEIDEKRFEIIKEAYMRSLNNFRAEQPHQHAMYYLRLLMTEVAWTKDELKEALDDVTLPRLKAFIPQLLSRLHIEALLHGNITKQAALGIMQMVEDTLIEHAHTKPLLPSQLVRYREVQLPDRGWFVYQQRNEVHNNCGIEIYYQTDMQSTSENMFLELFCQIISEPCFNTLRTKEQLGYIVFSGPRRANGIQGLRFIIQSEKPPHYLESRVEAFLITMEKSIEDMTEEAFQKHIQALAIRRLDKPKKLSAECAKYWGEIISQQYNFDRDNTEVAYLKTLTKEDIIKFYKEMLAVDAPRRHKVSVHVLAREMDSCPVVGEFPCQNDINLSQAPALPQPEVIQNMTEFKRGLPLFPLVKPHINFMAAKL
Active calls of the source: *. The sample as a whole holds a higher share of hits than the screen did.

SMILES	IDE exosite FP
Cc1cccc(S(=O)(=O)N2CCCCN3[C@H](C2)[C@@H](c2ccc(C#C[C@H](C)O)cc2)[C@@H]3CO)c1	1.3
C[C@@H](NC(=O)C[C@@H]1CC[C@H]2[C@@H](COC[C@H](O)CN2Cc2ccc(C(F)(F)F)cc2)O1)c1ccccc1	-0.24
O=C(c1cccc(F)c1)N1CC(=O)N2[C@@H](CO)[C@@H](c3ccc(-c4ccccc4F)cc3)[C@@H]2C1	-1.1
C[C@@H]1CN([C@H](C)CO)C(=O)c2cc(NS(=O)(=O)c3cn(C)cn3)ccc2O[C@@H](C)CCCCO[C@H]1CN(C)Cc1ccc2c(c1)OCO2	0.35
COc1cccc(C#Cc2ccc([C@@H]3[C@@H](CO)N4C(=O)CN(C(=O)C5CC5)C[C@H]34)cc2)c1	-1.9
O=C(Nc1ccccc1)N1CCCCN2[C@H](CO)[C@H](c3ccc(C#Cc4cccnc4)cc3)[C@@H]2C1	-4.2*
COCC(=O)N1[C@@H](C#N)[C@H](c2ccc(-c3cccc(F)c3)cc2)[C@@H]1CO	-1.1
COc1cccc(-c2ccc([C@@H]3[C@@H](CO)N4C(=O)CN(C(=O)NC(C)C)C[C@H]34)cc2)c1	-3.5*
CO[C@@H](CN(C)S(=O)(=O)c1cccc(Cl)c1)[C@@H](C)CN(C(=O)Nc1ccccc1F)[C@H](C)CO	1.9
C[C@@H]1CN([C@@H](C)CO)C(=O)c2cc(/C=C/c3ccccc3)cnc2O[C@@H]1CN(C)S(=O)(=O)c1ccccc1F	-4*
Cc1ccccc1-c1ccc([C@@H]2[C@@H](CO)N3C(=O)CN(C(=O)Nc4ccc(F)cc4)C[C@H]23)cc1	-1.4
COc1ccc(CN2[C@H](CO)[C@H]3c4ccccc4N(C(=O)NC(C)C)C[C@H]32)cc1	1.9
COc1ccc(-c2ccc([C@@H]3[C@@H](C#N)N(C(=O)CN(C)C)[C@@H]3CO)cc2)cc1	1.8
OC[C@@H]1[C@H](c2ccc(C#Cc3ccccc3)cc2)[C@@H]2CN(CC3CCOCC3)CCCCN12	-3.9*
O=S(=O)(Cc1ccccc1)N1CCCCN2[C@H](CO)[C@@H](c3ccc(C#Cc4ccccc4)cc3)[C@H]2C1	5.1
O=C(Nc1ccccc1F)N1CCCCN2[C@H](C1)[C@H](c1ccc(/C=C/c3ccccc3)cc1)[C@@H]2CO	-0.83
COCC#Cc1ccc([C@@H]2[C@H]3CN(C(=O)Nc4cc(F)ccc4F)CC(=O)N3[C@H]2CO)cc1	-0.91
COCC(=O)N1CC(=O)N2[C@H](CO)[C@@H](c3ccc(-c4cccnc4)cc3)[C@H]2C1	1.9
COc1cc(CN2CC3(CCN(C(=O)Nc4c(C)noc4C)CC3)c3c(n(C)c4cc(OC)ccc34)[C@@H]2CO)cc(OC)c1	-3.4*
CCS(=O)(=O)N1CC(=O)N2[C@H](CO)[C@@H](c3ccc(-c4ccccc4F)cc3)[C@@H]2C1	-11*
CN(C)CC#Cc1ccc([C@H]2[C@H](CO)N3C(=O)CN(C(=O)Cc4ccccc4)C[C@@H]23)cc1	-1.5
COCC(=O)N1CCCCN2[C@H](CO)[C@@H](c3ccc(-c4ccc(F)cc4)cc3)[C@H]2C1	1.3
O=C(C1CCCC1)N1CC(=O)N2[C@H](CO)[C@H](c3ccc(C#CC4CCCC4)cc3)[C@@H]2C1	2
O=C(c1ccc(F)cc1)N1CC(=O)N2[C@H](C1)[C@@H](c1ccc(-c3cccnc3)cc1)[C@@H]2CO	2.2
OC[C@H]1[C@@H](c2ccc(C#Cc3ccccc3F)cc2)[C@H]2CN(Cc3cncnc3)CCCCN21	-2.1
SMILES	IDE exosite FP
O=C(c1cccnc1)N1CC(=O)N2[C@H](CO)[C@@H](c3ccc(C#CCC4CCCC4)cc3)[C@H]2C1	3.7
Cc1ccccc1-c1ccc([C@H]2[C@@H](CO)N3CCCCN(C(=O)Nc4ccccc4)C[C@@H]23)cc1	-1.4
OC[C@@H]1[C@H](c2ccc(/C=C/c3ccccc3)cc2)[C@@H]2CN(Cc3cccnc3)CCCCN12	-5.2*
COc1cccc(-c2ccc([C@H]3[C@H](CO)N4C(=O)CN(C(=O)C5CCOCC5)C[C@@H]34)cc2)c1	-1.8
O=C(c1cnccn1)N1CC(=O)N2[C@H](C1)[C@H](c1ccc(-c3cccc(F)c3)cc1)[C@@H]2CO	-0.65
COc1ccc2c3c([nH]c2c1)[C@H](CO)N(Cc1ccccn1)CC31CN(C(=O)CC2CC2)C1	-0.017
O=C(CN1CCOCC1)N1CCCCN2[C@@H](CO)[C@@H](c3ccc(C#Cc4ccccc4)cc3)[C@@H]2C1	-5.5*
COc1cccc(NC(=O)N2CC(=O)N3[C@H](C2)[C@@H](c2ccc(Br)cc2)[C@@H]3CO)c1	-3.2*
CN(C[C@H]1[C@H](c2ccccc2)[C@@H](CO)N1CC1CC1)C(=O)c1ccccc1	-0.92
CN(C)C(=O)C[C@H]1CC[C@H]2[C@H](COc3ccc(NC(=O)C4CCCCC4)cc3C(=O)N2C)O1	-0.77
CCS(=O)(=O)Nc1ccc2c(c1)C(=O)N(C)[C@@H]1CC[C@H](CC(=O)NC3CCCCC3)O[C@@H]1CO2	0.12
CN(C)CC(=O)N1[C@H](C#N)[C@H](c2ccc(-c3ccc(C(=O)N(C)C)cc3)cc2)[C@H]1CO	-0.2
Cc1ccc(-c2ccc([C@H]3[C@@H](CO)N4C(=O)CN(C(=O)NC(C)C)C[C@@H]34)cc2)cc1	-0.36
O=C(C1CC1)N1CC(=O)N2[C@H](CO)[C@H](c3ccc(-c4ccccc4F)cc3)[C@@H]2C1	1.2
COc1ccccc1-c1ccccc1[C@H]1[C@@H](CO)N(C(=O)C2CC2)[C@H]1C#N	2.1
CCCNC(=O)N1CC(=O)N2[C@H](C1)[C@@H](c1ccc(C#Cc3cccc(OC)c3)cc1)[C@@H]2CO	0.17
CO[C@@H]1CC[C@@H]2CCN(C)C(=O)[C@@H](C)N(C)C(=O)c3cccc(C#N)c3OC[C@@H]1O2	1.4
O=C(Nc1cc(F)ccc1F)N1CC(=O)N2[C@@H](CO)[C@H](c3ccc(-c4cccnc4)cc3)[C@@H]2C1	1.6
CCN(C[C@H]1[C@H](c2ccccc2)[C@H](CO)N1C(C)=O)C(=O)c1ccccn1	2.5
O=C(Cc1ccccn1)N1CC(=O)N2[C@@H](CO)[C@@H](c3ccc(C#CC4CC4)cc3)[C@@H]2C1	0.96
COc1ccccc1NC(=O)N1CCCCN2[C@H](C1)[C@@H](c1ccc(C#CC3CCCC3)cc1)[C@@H]2CO	1.4
COc1ccccc1-c1ccccc1[C@H]1[C@@H](C#N)N(C(=O)C2CCC2)[C@@H]1CO	1.2
O=C(C1CCCCC1)N1CC(=O)N2[C@@H](CO)[C@H](c3ccc(Br)cc3)[C@@H]2C1	3.8
CS(=O)(=O)N(CC1CCC1)C[C@@H]1N[C@@H](CO)[C@@H]1c1ccccc1	0.7
O=C1N[C@H](c2ccccc2)COCc2cnnn2CC[C@@H]1Cc1ccc(C(F)(F)F)cc1	0.19
SMILES	IDE exosite FP
O=C(c1ccncc1)N1CCCCN2[C@H](CO)[C@@H](c3ccc(-c4ccccc4)cc3)[C@H]2C1	1.7
OC[C@@H]1[C@@H](c2ccc(Br)cc2)[C@H]2CN(Cc3cncnc3)CCCCN12	0.52
CC(=O)N1CCCCN2[C@H](CO)[C@@H](c3ccc(-c4ccccc4)cc3)[C@H]2C1	-0.77
CO[C@H]1CN(C)C(=O)c2cccc(C#N)c2OCC[C@H]2CC[C@H](OC)[C@@H](CN(C)C(=O)[C@H]1C)O2	-0.77
CCS(=O)(=O)N1CCCCN2[C@@H](CO)[C@@H](c3ccc(-c4ccccc4F)cc3)[C@@H]2C1	-6.5*
COc1ccc(C(=O)Nc2ccc3c(c2)C(=O)N(C)[C@H]2CC[C@H](CC(=O)NCC4CC4)O[C@H]2CO3)cc1	-3.6*
COc1ccccc1-c1ccccc1[C@H]1[C@@H](C#N)N(C(=O)C2CCC2)[C@H]1CO	0.26
